Laboratory results from PubChem BioAssay AID1159580 (chemical genetic matrix, 2015).
Values joined by “and” are separate entries in the source; they are usually repeats but may differ in a detail not shown here. Equal entries are not always repeated. Screen size: about 5,500 compounds; about 2,000 (36%) were called active. Another 18% or so got no clear call; they are omitted. Rule as the data show it: active = normalized growth mostly below about 0.91 (no sharp cut-off); inconclusive = no clear call, values can overlap the other calls; inactive = mostly above about 0.92. This is one part of the list.

Experiment: chemical genetic growth profiling, strain panel (AID 1159580);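 also: tested at 20 µM; growth read once vehicle control cultures reached saturation at 30 °C; 1 = growth at the plate median or of vehicle wells; lower values mean less growth of the strain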
Details: S. cerevisiae deletion strains, growth OD

Measured: normalized growth

COc1ccc(C2C(=O)c3ccccc3C2=O)cc1
inactive: locus YAL013W, strain DEP1, active compounds read low 0.997 | locus YAL021C, strain ccr4, active compounds read low 1.01 | locus YAL026C, strain drs2, active compounds read low 0.983 | locus YAL030W, strain snc1, active compounds read low 1 | locus YBL061C, strain skt5, active compounds read low 1.01 | locus YBR009C, strain hhf1, active compounds read low 0.998 | locus YBR021W, strain FUR4, active compounds read low 1.01 | locus YBR023C, strain chs3, active compounds read low 1.01 | locus YBR171W, strain sec66, active compounds read low 0.978 | locus YBR229C, strain ROT2, active compounds read low 1 | locus YBR231C, strain swc5, active compounds read low 1.02 | locus YBR279W, strain paf1, active compounds read low 1.01 | locus YCL011C, strain gbp2, active compounds read low 0.979 | locus YCL016C, strain dcc1, active compounds read low 1.03 | locus YCL029C, strain bik1, active compounds read low 0.983 | locus YCL069W, strain vba3, active compounds read low 0.986 | locus YCR088W, strain abp1, active compounds read low 0.999 | locus YDL005C, strain med2, active compounds read low 1.02 | locus YDL035C, strain GPR1, active compounds read low 1.01 | locus YDL040C, strain nat1, active compounds read low 1.02 | locus YDL074C, strain BRE1, active compounds read low 0.994 | locus YDL101C, strain DUN1, active compounds read low 1 | locus YDL185W, strain tfp1, active compounds read low 0.921 | locus YDL192W, strain arf1, active compounds read low 0.988 | locus YDR001C, strain nth1, active compounds read low 0.964 | locus YDR069C, strain doa4, active compounds read low 1.01 | locus YDR101C, strain arx1, active compounds read low 1.03 | locus YDR137W, strain rgp1, active compounds read low 0.978 | locus YDR150W, strain NUM1, active compounds read low 0.988 | locus YDR159W, strain sac3, active compounds read low 1.01 | locus YDR162C, strain NBP2, active compounds read low 1.02 | locus YDR195W, strain ref2 1.09 | locus YDR297W, strain sur2, active compounds read low 0.993 | locus YDR318W, strain mcm21, active compounds read low 0.993 | locus YDR334W, strain swr1, active compounds read low 0.983 | locus YDR335W, strain msn5, active compounds read low 1.02 | locus YDR388W, active compounds read low 1.01 | locus YDR392W, strain spt3, active compounds read low 1.02 | locus YDR502C, strain sam2, active compounds read low 0.998 | locus YEL003W, strain gim4, active compounds read low 0.993 | locus YEL037C, strain rad23, active compounds read low 0.994 | locus YEL061C, strain CIN8 (second series), active compounds read low 0.975 | locus YEL061C, strain CIN8, active compounds read low 0.98 | locus YER015W, strain faa2, active compounds read low 1.01 | locus YER016W, strain bim1, active compounds read low 0.995 | locus YER110C, active compounds read low 0.985 | locus YER111C, strain swi4, active compounds read low 0.994 | locus YER155C, strain BEM2 (second series), active compounds read low 0.993 | locus YER155C, strain BEM2, active compounds read low 0.998 | locus YER167W, strain BCK2, active compounds read low 1 | locus YFR010W, strain ubp6, active compounds read low 1.02 | locus YGL078C, strain dbp3, active compounds read low 0.99 | locus YGL086W, strain mad1, active compounds read low 1.01 | locus YGL167C, strain pmr1, active compounds read low 1 | locus YGL173C, strain kem1, active compounds read low 1.02 | locus YGL227W, strain vid30, active compounds read low 0.974 | locus YGL240W, strain doc1, active compounds read low 1.02 | locus YGL248W, strain PDE1, active compounds read low 1 | locus YGL253W, strain hxk2, active compounds read low 1.01 | locus YGR078C, strain PAC10, active compounds read low 0.998 | locus YGR135W, strain pre9, active compounds read low 0.963 | locus YGR252W, strain gcn5, active compounds read low 0.956 | locus YHR013C, strain ard1, active compounds read low 1.02 | locus YHR027C, strain rpn1, active compounds read low 1.01 | locus YHR030C, strain SLT2, active compounds read low 0.977 and 0.898 | locus YHR079C, strain IRE1 (second series), active compounds read low 0.991 | locus YHR079C, strain IRE1, active compounds read low 0.857 | locus YHR094C, strain hxt1, active compounds read low 0.999 | locus YHR129C, strain ARP1, active compounds read low 1.01 | locus YHR142W, strain chs7, active compounds read low 1.02 | locus YHR200W, strain rpn10, active compounds read low 0.995 | locus YIL066C, strain RNR3, active compounds read low 0.996 | locus YIL073C, strain SPO22, active compounds read low 0.977 | locus YIL125W, strain kgd1, active compounds read low 0.997 | locus YIR030C, strain dcg1, active compounds read low 0.987 | locus YJL092W, strain hpr5, active compounds read low 0.969 | locus YJL095W, strain BCK1 (second series), active compounds read low 0.981 | locus YJL095W, strain BCK1, active compounds read low 1 and 0.908 | locus YJL115W, strain asf1, active compounds read low 0.998 | locus YJL129C, strain trk1, active compounds read low 1.02 | locus YJL134W, strain LCB3, active compounds read low 1 | locus YJL154C, strain vps35, active compounds read low 0.99 | locus YJL164C, strain tpk1, active compounds read low 0.999 | locus YJL166W, strain qcr8, active compounds read low 1.01 | locus YJL168C, strain set2, active compounds read low 1.02 | locus YJL187C, strain SWE1 (second series), active compounds read low 0.998 | locus YJR043C, strain POL32, active compounds read low 1
